{"source": "PubChem BioAssay (NCATS)", "note": "Inconclusive results are not listed. The source made the active and inactive calls. Calls follow the shape of the dose curve; as a rule, active = well fitted cell-killing curve with a large enough effect; inconclusive = small, poorly fitted or top-dose-only effect, or effect the other way; inactive = no such curve, though single readings can be large or run the other way. Potency is read from the fitted curve at half-maximal effect."}
{"test": "Quantitative High-Throughput drug screen in 47 multiple myeloma cell lines against the NCATS MIPE library collection: KMS28BM_JCRB cell viability assay (AID 1919874); also: nearly all actives have a fitted effect of over 35% in size", "conditions": "CellTiter-Glo ATP, 48 h; series mostly up to 45.8 µM; viability, % of control: at the top concentration", "how_it_was_run": "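Readout: median RLU from CellTiter-Glo after 5 min at room temperature. Preceding step was 48 h drug treatment of 500 cells/well at 37 °C, 5% CO2, with DMSO-only and media-only control wells.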"}
{"smiles": "CCOC(=O)c1c(CSc2ccccc2)n(C)c2cc(Br)c(O)c(CN(C)C)c12", "Potency": "14.8 µM (active)"}
{"smiles": "Oc1ccc(C=Cc2cc(O)cc(O)c2)cc1", "viability, % of control": "119% (inactive)"}
{"smiles": "CN(C)c1ccccc1CN1CCCN(Cc2ccccc2N(C)C)C1c1ccncc1", "viability, % of control": "98.4% (inactive)"}
{"smiles": "Cc1nc2c([nH]1)CCN(C(=O)c1ccc(NC(=O)c3ccccc3-c3ccccc3)cc1)c1ccccc1-2", "viability, % of control": "91.9% (inactive)"}
{"smiles": "CC(=O)NCCC(=O)N[C@@H](CCC(N)=O)C(=O)N[C@@H](CO)C(=O)N[C@@H](CCC(N)=O)C(=O)N[C@@H](CCC(N)=O)C(=O)N[C@H](C(=O)N[C@@H](Cc1ccccc1)C(=O)N[C@]1(C)CCCCCCC=CCCC[C@@](C)(C(=O)N[C@@H](CCC(N)=O)C(=O)N[C@@H](CC(N)=O)C(N)=O)NC(=O)[C@H](CC(C)C)NC(=O)[C@H](CC(C)C)NC(=O)[C@@H](CCCNC(=N)N)NC(=O)[C@H](Cc2c[nH]c3ccccc23)NC(=O)[C@H](CC(C)C)NC(=O)[C@H](CC(N)=O)NC1=O)[C@H](C)O", "viability, % of control": "104% (inactive)"}
{"smiles": "CN(C)c1nc(Cc2ccc(NC(=O)c3ccc(C(F)(F)F)cc3)cc2)nc(N(C)C)c1CC(=O)O", "viability, % of control": "122% (inactive)"}
{"smiles": "COc1cc2c(cc1OC)CC(=O)N(CCCN(C)C[C@H]1Cc3cc(OC)c(OC)cc31)CC2", "viability, % of control": "120% (inactive)"}
{"smiles": "CC1(COc2ccc3c(c2)ncn3-c2ccc3cccc(N4CCC(N)CC4)c3n2)COC1", "Potency": "0.372 µM (active)"}
{"smiles": "C[C@@H]1CCO[C@H]2Cn3cc(C(=O)NCc4ccc(F)cc4F)c(=O)c(O)c3C(=O)N12", "Potency": "16.6 µM (active)"}
{"smiles": "CN1c2ccccc2C(=O)N2CCc3c([nH]c4ccccc34)C21", "note": "(stereo unspecified)", "Potency": "3.32 µM (active)"}
{"smiles": "COc1ccnc(CS(=O)c2nc3ccc(OC(F)F)cc3[nH]2)c1OC", "note": "(stereo unspecified)", "viability, % of control": "113% (inactive)"}
{"smiles": "CN(CC=CC#CC(C)(C)C)Cc1cccc2ccccc12", "viability, % of control": "105% (inactive)"}
{"smiles": "Cn1c(=O)c(Oc2ccc(F)cc2F)cc2cnc(NC3CCOCC3)nc21", "viability, % of control": "90.9% (inactive)"}
{"smiles": "CCCCn1c(=O)n(Cc2ccccc2F)c(=O)c2[nH]c(Cc3ccc(NC(C)=O)cc3)nc21", "viability, % of control": "77.7% (inactive)"}
{"smiles": "CCCCOCCOc1nc(-c2ccc(C(=O)O)c(F)c2)sc1C", "viability, % of control": "117% (inactive)"}
{"smiles": "CCCCc1ccc(NS(=O)(=O)c2ccc(C)c(C(=O)N3CCN(c4cccc(C)c4C)CC3)c2)cc1", "Potency": "16.6 µM (active)"}
